Only some compounds are listed: those with a hit (about 0.93% of all), similar ones and a draw of the others.
CDC25B-CDK2 inh: human CDC25B-CDK2/CyclinA binding inhibition; z-score (no concentration beside the values); HTRF CDC25B-CDK2/CyclinA binding, anti-His/anti-Flag; stronger effect = higher value; P30305+P24941; 94,000 compounds, 0.72% hits; in the data active = z-score above about 3.2
HIV TAR-Tat: HIV-1 TAR-Tat binding disruption. HIV-1 TAR RNA, Tat peptide displacement FRET; stronger effect = higher value. 100,000 compounds, 0.6% hits. z-score (test concentration not listed). AID 1259389; active = z-score of 3 or more in at least 2 runs
Large screens that a line does not name were inactive; ! = a repeat was not active.

Cc1ccc(NC(=O)CSc2nc(-c3ccc(Cl)cc3)nc3cc(=O)[nH]n23)cc1C	none (no result: CDC25B-CDK2 inh)
N#CC1=C2SCN(c3ccc(F)cc3)CN2C(=O)CC1c1cccc(F)c1 (stereo unspecified)	CDC25B-CDK2 inh 6.44
CC1SCC(=NOC(=O)c2ccccc2Cl)CS1 (stereo unspecified)	CDC25B-CDK2 inh 12.9 (no result: HIV TAR-Tat)
Cn1c(=O)c2c(-c3ccc(Br)cc3)n(-c3ccc4c(c3)nc(CO)n4C)cc2n(C)c1=O	CDC25B-CDK2 inh 14.8
Cc1ccc(/C=c2/sc3n(c2=O)C(N)=C(C#N)C(c2ccc(C)o2)C=3C#N)o1 (stereo unspecified)	CDC25B-CDK2 inh 6.6 (no result: HIV TAR-Tat)
Cc1ccc(C(=O)N2CCN(C(=O)CSc3nc4ccccc4s3)C2)cc1	none
Nc1c(-c2nc(-c3ccccc3)cs2)c2ccccn2c1C(=O)c1cccs1	CDC25B-CDK2 inh 25
CCNC(=O)c1c(NC(=O)c2nn(-c3ccc(OCC)cc3)ccc2=O)sc2c1CCCC2	none
CCOC(=O)C1CCN(c2cc(NCCCC(=O)O)c3c4c(onc24)-c2ccccc2C3=O)CC1	CDC25B-CDK2 inh 14, HIV TAR-Tat 24
O=C(c1cccs1)N1CCN(CCN2C(=O)c3cccc4cccc(c34)C2=O)CC1	CDC25B-CDK2 inh 11.8
O=C(Cn1c(=O)oc2ccccc21)N(CCCN1CCOCC1)Cc1ccco1	none (no result: CDC25B-CDK2 inh)
COc1ccc(-c2coc3cc(O)ccc3c2=O)c(OC)c1O	none (no result: CDC25B-CDK2 inh)
N=C1C(c2nc3ccccc3[nH]2)=C(O)CN1c1ccc(S(N)(=O)=O)cc1	HIV TAR-Tat 4.42
Cc1ccc(CNCCCSc2nnnn2-c2ccccc2)s1	none
COc1ccc(Nc2cc(N3CCN(C)CC3)c3noc4c3c2C(=O)c2ccccc2-4)cc1	CDC25B-CDK2 inh 7.54
CC1(C)Cc2ccccc2C(NC(=O)N2CCCC2)=C1C#N	none
O=c1cc2cc(O)[nH]c(=O)c2c(O)[nH]1	CDC25B-CDK2 inh 18.7 (no result: HIV TAR-Tat)
Cc1ccc(-n2ncc3c(NCC4CCCO4)ncnc32)cc1C (stereo unspecified)	none (no result: CDC25B-CDK2 inh)
COc1nnc(-c2ccc(C)c(S(=O)(=O)NCc3cccnc3)c2)c2ccccc12	none
Cc1ccccc1Nc1nc2ccc(Cl)cc2n2cnnc12	none
COc1cc(-c2nc(-c3ccccc3)c(-c3ccccc3)[nH]2)ccc1O	none (no result: HIV TAR-Tat)
C=CCNC(=O)NC1COc2ccccc2C1 (stereo unspecified)	none (no result: CDC25B-CDK2 inh)
COc1cc2occ(-c3cc4c(cc3OC)OCO4)c(=O)c2cc1OC	none (no result: CDC25B-CDK2 inh)
COC(=O)C1=C(C)NC2=C(C(=O)CC(c3ccc(OC)c(OC)c3)C2)C1c1cc(OC)ccc1OC (stereo unspecified)	none
FC(F)(F)c1cccc(-c2ccc(-c3nn4c(-c5ccco5)nnc4s3)o2)c1	none (no result: HIV TAR-Tat)
CC(C)CNc1cc(N2CCCC2)c2noc3c2c1C(=O)c1ccccc1-3	none
O=C1c2ccccc2-c2onc3c(N4CCN(CCO)CC4)cc(NCc4ccco4)c1c23	none
COC(=O)c1sc2ccccc2c1S(=O)(=O)Nc1cc(OC)ccc1OC	none (no result: CDC25B-CDK2 inh)
O=C1CSc2ccc(S(=O)(=O)CCC(=O)N3CCN(C4CCCCC4)CC3)cc2N1	none (no result: CDC25B-CDK2 inh)
COC(=O)c1cc(-c2ccc(S(=O)(=O)Nc3ccc(OC)cc3OC)s2)on1	none (no result: CDC25B-CDK2 inh)
O=S(=O)(c1ccc(F)cc1)N1CCN(Cc2ccc3c(c2)OCO3)CC1	CDC25B-CDK2 inh 15.8
O=C(CCc1nnc2ccc(N3CCCC3)nn12)N1CCC(Cc2ccccc2)CC1	none (no result: CDC25B-CDK2 inh)
O=C(O)C1CCCN1c1ncc(Cl)cc1[N+](=O)[O-] (stereo unspecified)	none (no result: CDC25B-CDK2 inh)
Cn1c(=O)n(Cc2ccccc2)c(=O)c2c1nc1n2CCN1c1ccc(F)cc1	none (no result: CDC25B-CDK2 inh)
CCOCCc1nn2c(=O)cc(COC(=O)CSc3ccccc3)nc2s1	none (no result: CDC25B-CDK2 inh)
CCCCN1COc2c(cc(Cl)c3cccnc23)C1	CDC25B-CDK2 inh 17
c1ccc(-c2nnc(-c3ccccc3)c3nonc23)cc1	none
COc1ccc(Br)cc1C1CC(=O)N2CN(Cc3ccccc3)CSC2=C1C#N (stereo unspecified)	CDC25B-CDK2 inh 3.2
Nc1ccc(-c2nc3cc4sc(-c5ccc(N)cc5)nc4cc3s2)cc1	CDC25B-CDK2 inh 4.5, HIV TAR-Tat 35
Cc1ccc(C(=O)Cc2cc3ccccc3oc2=O)cc1C	none (no result: HIV TAR-Tat)
CCCCCc1c(C)nn(-c2nc(CC(=O)Nc3nccs3)cs2)c1C	none
CC(C)C(=O)Nc1nn2c(-c3ccco3)nnc2s1	none
COC(=O)c1ccc(C2Nc3ccc(OC)cc3C3C=CCC32)cc1 (stereo unspecified)	none
Cn1c(C(=O)NCc2ccccc2Br)cc2oc3ccccc3c21	CDC25B-CDK2 inh 10
CCOC(=O)c1ccc2c(c1)NC(=O)CO2	none (no result: CDC25B-CDK2 inh)
O=C(O)c1ccccc1Nc1cc(N2CCCC2)c2noc3c2c1C(=O)c1ccccc1-3	HIV TAR-Tat 7.52
Cc1ccc(Nc2ncnc3ccccc23)cc1C	CDC25B-CDK2 inh 11! (no result: HIV TAR-Tat)
COc1cc(OC)cc(C(=O)Nc2nc3c(s2)CCc2ccc(OC)cc2-3)c1	none
CCCNC(=O)c1cc([N+](=O)[O-])cc2c1-c1ccc([N+](=O)[O-])cc1C2=O	CDC25B-CDK2 inh 15.7 (no result: HIV TAR-Tat)
Cc1nn(-c2nncc(-c3ccc(F)cc3)n2)c2c1C(c1ccc(C(=O)O)cc1)CC(=O)N2 (stereo unspecified)	HIV TAR-Tat 3.7
COc1ccc(-c2nc(-c3ccc(C)s3)no2)cc1	none (no result: CDC25B-CDK2 inh)
CCOc1ccc(S(=O)(=O)Nc2cc3c(c4ccccc24)OC2(C3)N(C)c3ccccc3C2(C)C)cc1 (stereo unspecified)	CDC25B-CDK2 inh 18.5 (no result: HIV TAR-Tat)
Oc1ccc(Cl)cc1C=Nc1ccc2cn[nH]c2c1	CDC25B-CDK2 inh 9.07 (no result: HIV TAR-Tat)
O=C1c2ccccc2-c2onc3c(N4CCCC4)cc(NCCO)c1c23	none
CCOC(=O)CN1CSC2=C(C#N)C(c3ccc(F)cc3)CC(=O)N2C1 (stereo unspecified)	none
COC(=O)c1ccc([C@@H]2Nc3ccc(C(=O)O)cc3[C@@H]3C=CC[C@@H]32)cc1	HIV TAR-Tat 7.41
COc1ccc(N2CSC3=C(C#N)C(c4ccc(Br)cc4)CC(=O)N3C2)cc1 (stereo unspecified)	CDC25B-CDK2 inh 5.33
O=C(Nc1cc(F)c2nc(N3CCCC3)ccc2c1)C1CCCC1	none (no result: CDC25B-CDK2 inh)
Cc1ccc2nc(NC3=NCN(C(C)C)CN3)nc(C)c2c1	CDC25B-CDK2 inh 8.1
O=C(CN1CC(=O)Oc2ccccc21)Oc1ccc(F)cc1	none
COc1ccc(Br)cc1C1CC(=O)N2CN(c3ccccc3F)CSC2=C1C#N (stereo unspecified)	none
Cc1ccc(C)c(S(=O)(=O)n2nc(C)c(S(=O)(=O)N3CCCC3)c2C)c1	none (no result: CDC25B-CDK2 inh)
COc1ccccc1/C=C/c1nc(C#N)c(N2CCCCC2)o1	none
COc1ccc(NC(=O)c2sc(=S)n3c2[nH]c(=O)c2ccccc23)cc1OC	none (no result: CDC25B-CDK2 inh)
COCCNc1ncnc2sc3c(c12)CCCC3	none
Cc1ccc(C2=NN(c3nc(-c4ccc(C)c(C)c4)cs3)C(c3ccc(Cl)cc3)C2)cc1 (stereo unspecified)	none (no result: HIV TAR-Tat)
COc1ccc(C2CC(=O)N3CN(CCc4ccccc4)CSC3=C2C#N)cc1OC (stereo unspecified)	none
Cc1ccc(-c2nc3nc(C)cc(NCc4cccnc4)n3n2)cc1	none (no result: CDC25B-CDK2 inh)
O=C(NCCO)Nc1ccc2snnc2c1	CDC25B-CDK2 inh 10.8
CCCN1CCN(c2cc(NCCO)c3c4c(onc24)-c2ccccc2C3=O)CC1	none
CC(C)Nc1nc(N2CCN(C)CC2)nc2c1cnn2C	none (no result: CDC25B-CDK2 inh)
Oc1c(Cl)cc(Cl)cc1C=Nc1cccnc1	none (no result: HIV TAR-Tat)
c1ccc(Nc2ncnc3sc4c(c23)CCCC4)cc1	none
Cc1cc2c(cc1S(=O)(=O)Nc1ccccc1Br)OCCN2C	none (no result: CDC25B-CDK2 inh)
Cc1cc2oc(C(=O)Nc3sc4c(c3C(=O)NCc3ccco3)CCC4)cc(=O)c2cc1C	CDC25B-CDK2 inh 6.56, HIV TAR-Tat 11.6

Screening results deposited in PubChem by Center for Chemical Genomics, University of Michigan.
